Experiment [1] can be described thus: Cell Viability - Hek293 (AID 427;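 active = compounds whose dose-response curve shows a full or clear partial loss of cell viability, called from curve shape rather than a numeric limit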;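 note: potency is the fitted concentration of half-maximal effect; cells exposed to compound for 40 hours at 37 °C before reading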). The conditions noted are these: qHTS. In a few lines: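 HEK293 cells in complete medium were exposed to compound for 40 hr at 37 °C, then cellular ATP was read by CellTiter-Glo luminescence. Data were normalized to DMSO (basal) and 100 uM tamoxifen (100% inhibition), and AC50 came from Hill fits.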
Background: Quantitative high-throughput screening tests each substance at several concentrations.

A short description of experiment [2]: Cell Viability - HepG2 (AID 433; calls by dose curve;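 note: potency is the fitted concentration of half-maximal effect; potency for ATP loss meaning cytotoxicity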). The conditions noted are these: qHTS. In outline: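 Read-out is luciferase-based quantitation of cellular ATP as a measure of viable HepG2 cells after 40 h treatment at 37 °C. Signal decrease is scaled between DMSO-only and 100 uM tamoxifen controls, with AC50 fitted by the Hill equation.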
Experiment [3] is described as follows: Cell Viability - MRC5 (AID 434; calls by dose curve;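 note: potency is the fitted concentration of half-maximal effect; potency reflects cytotoxicity seen as loss of intracellular ATP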). Particulars: MRC5 lung fibroblast viability, qHTS. In a few lines: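 qHTS cytotoxicity in human lung fibroblast MRC5 cells; 40 hr treatment, 37 °C; cellular ATP by luciferase luminescence; DMSO = 0%, 100 uM tamoxifen = 100% inhibition; Hill-fit AC50.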
Experiment [4] in a line: Cell Viability - N2a (AID 540).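 Note: plate controls were DMSO alone for no effect and tamoxifen control for full effect; nearly all actives have a fitted effect of over 45% in size.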 The conditions noted are these: N2a mouse neuroblastoma cell viability; at 92.2 µM (top of the series). In outline:
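Mouse neuroblastoma N2a cells, 1500/well, exposed to compounds 40 h at 37 °C in complete medium. Viability measured as cellular ATP by CellTiter-Glo luminescence; AC50 from Hill fits of concentration-response.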

The nature of experiment [5]: Cell Viability - NIH 3T3 (AID 541).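 Note: plate controls were DMSO alone for no effect and tamoxifen positive control for full effect; nearly all actives have a fitted effect of over 25% in size.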 Particulars: NIH 3T3 cell viability, qHTS; activity change, negative = cytotoxicity: at 92.2 µM (top of the series). In a few lines: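 Mouse NIH 3T3 fibroblasts, 1000 cells/well, rested 5 hr at 37 °C, then exposed to compound for 40 hr at 37 °C in complete medium. Viability read as intracellular ATP by CellTiter-Glo luminescence; AC50 from Hill-equation fits of concentration-response data.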

Experiment [6] in a line: Cell Viability - HUV-EC-C (AID 542). Note: % is set by controls: 0 for no effect and ±100 for the full control effect; nearly all actives have a fitted effect of over 35% in size. Particulars: HUV-EC-C endothelial cell viability, qHTS; series mostly up to 92.2 µM. In a few lines:
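HUV-EC-C human vascular endothelial cells, 1000/well, exposed to compound for 40 hr at 37 °C in complete medium. Intracellular ATP was read by CellTiter-Glo luminescence. AC50 came from Hill-equation fits of concentration-response data.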

A short description of experiment [7]: Cell Viability - H-4-II-E (AID 543). Note: % is set by controls: 0 for no effect and ±100 for the full control effect; nearly all actives have a fitted effect of over 35% in size. The conditions noted are these: H-4-II-E rat hepatoma viability; series mostly up to 92.2 µM. In outline:
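Rat hepatoma H-4-II-E cells, 1500 per well, treated 40 h at 37 °C in complete medium. Cellular ATP read by CellTiter-Glo luminescence; AC50 from Hill fits of concentration-response.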

The nature of experiment [8]: Cell Viability - SH-SY5Y (AID 544).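 Note: 0% = DMSO alone and -100% = 100 µM tamoxifen; nearly all actives have a fitted effect of over 55% in size.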 The conditions noted are these: SH-SY5Y neuroblastoma cell viability; viability change, negative = cytotoxic: at 92.2 µM (top of the series). In outline:
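SH-SY5Y human neuroblastoma cells (1500/well) incubated 5 h, then compound-treated 40 h at 37 °C in complete medium. Viability read as intracellular ATP by CellTiter-Glo luminescence after 20 min; AC50 from Hill-equation fits of qHTS concentration-response.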

Experiment [9] can be described thus: Cell Viability - Renal Proximal Tubule (AID 545).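 Note: 0% = DMSO only and -100% = 100 µM tamoxifen; nearly all actives have a fitted effect of over 40% in size.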 The conditions noted are these: renal proximal tubule cells viability; at 91.7 µM (top of the series), primary cells of rat origin unless noted. In a few lines: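 Luminescent ATP signal (CellTiter-Glo) served as the viability read-out after 40 hr compound exposure of freshly isolated rat proximal tubule cells at 37 °C. Concentration-dependent ATP loss was fitted with the Hill equation to give AC50.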

Experiment [10] deals with Peroxisome proliferator-activated receptor gamma (Homo sapiens) (UniProt P37231). Put plainly: qHTS assay for small molecule agonists of peroxisome proliferator-activated receptor gamma signaling (AID 588536; active = well fitted curve in the direction sought with a large enough effect in the signal ratio, with a control signal flat, not every such curve was filed as active; the % refers to the signal ratio;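 note: 0% = DMSO basal wells and 100% = rosiglitazone at 2 µM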). The conditions noted are these: HEK293 PPARg-UAS-bla, beta-lactamase ratio, 16 h, percent of rosiglitazone response, DMSO as zero; series mostly up to 76.7 µM. In outline:
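GeneBLAzer PPAR-gamma-UAS-bla HEK293 cells in 1% charcoal/dextran-treated FBS medium were treated 16 h at 37 C with compounds. Beta-lactamase activity was read by CCF4 ratio (460/530 nm). Response was normalized to 2 uM rosiglitazone (100%) and DMSO, then Hill-fitted for EC50 and efficacy.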

For experiment [11], the target named is Vitamin D3 receptor (Homo sapiens) (UniProt P11473). Put plainly: qHTS assay for small molecule antagonists of vitamin D receptor signaling (AID 588541; calls by dose curve;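 note: receptor activated by calcitriol during compound treatment; % is set by controls: 0 for no effect and ±100 for the full control effect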). The conditions noted are these: HEK293T VDR-UAS-bla, beta-lactamase ratio, antagonist mode; series mostly up to 76.7 µM. In a few lines: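 Antagonist-mode beta-lactamase reporter assay: HEK293T VDR-UAS-bla cells were exposed to titrated compound alongside 1-alpha,25-dihydroxyvitamin D3 at 3 nM final for 16 h. Values were normalized to the 50 nM agonist control and DMSO basal, with IC50 and efficacy from Hill equation fits.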

The target is the same in experiment [12]. The experiment is described as follows: qHTS assay for small molecule agonists of vitamin D receptor signaling (AID 588543; calls by dose curve;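 note: 0% = DMSO basal and 100% = reference agonist control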). Particulars: HEK293T VDR-UAS-bla, beta-lactamase ratio, 16 h; series mostly up to 76.8 µM. In a few lines: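 Reporter cells (HEK293T, VDR-UAS-bla) were seeded in medium with 2% charcoal-stripped serum and incubated 5 h, then compounds in concentration series were added for 16 h at 37 °C. Stimulation was scaled between DMSO basal and 50 nM 1α,25-dihydroxyvitamin D3.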

Experiment [13] in a line: qHTS assay for small molecule agonists of retinoid X receptor alpha signaling (AID 588544). The conditions noted are these: HEK293T RXRa-UAS-bla, beta-lactamase reporter, 18 h; 530 nm emission.
Experiment [14] deals with Thyroid hormone receptor beta (Homo sapiens) (UniProt P10828). The experiment is described as follows: qHTS assay for small molecule agonists of thyroid hormone receptor beta signaling (AID 588545; calls by dose curve;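 note: 0% = DMSO only and 100% = 10 nM T3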). Particulars: TR-UAS-bla GripTite HEK 293, beta-lactamase ratio, agonist mode, 18 h, percent of T3 response, DMSO as zero; series mostly up to 76.7 µM. In outline: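 TR-UAS-bla-GripTite HEK 293 cells in medium with 2% charcoal/dextran FBS, 0.1 mM NEAA and 1 mM sodium pyruvate were treated with titrated compounds for 18 hrs at 37 C. Beta-lactamase reporter was read with CCF4 dye (ex 405, em 460/530 nm); EC50 from Hill fits.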

Experiment [15] in a line: qHTS assay for small molecule antagonists of retinoid X receptor alpha signaling (AID 588546; active = well fitted inhibition curve with a large enough effect in the signal ratio, with a control signal flat, not every such curve was filed as active; the % refers to the signal ratio;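 note: cells stimulated with 9-cis-retinoic acid as agonist; % is set by controls: 0 for no effect and ±100 for the full control effect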). Particulars: HEK293T RXRa-UAS-bla, beta-lactamase ratio, antagonist mode; measured here: W530 green channel, cytotoxicity proxy. In outline:
(§1)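 Beta-lactamase reporter inhibition, read as CCF4 fluorescence ratio (ex 405, em 460/530 nm) after 2 h at RT. HEK293T UAS-bla cells, 2500/well, were stimulated with 9-cis-RA at 500 or 100 nM final alongside test compound for 18 h at 37 C.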

Experiment [16] concerns the target Retinoic acid receptor RXR-alpha (Homo sapiens) (UniProt P19793). The description is as above. The conditions noted are these: HEK293T RXRa-UAS-bla, beta-lactamase ratio, antagonist mode. In a few lines: as §1
The nature of experiment [17]: qHTS assay for small molecule activators of the p53 signaling pathway (AID 651743; active = well fitted activation curve with a large enough effect in the signal ratio, not every such curve was filed as active; the % refers to the signal ratio; note: % of control where 0% means no effect). Particulars: HCT-116 p53RE-bla, beta-lactamase FRET ratio, 16 h; activation: stronger effect = higher value. In a few lines: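 Read-out is fluorescence intensity from the LiveBLAzer B/G FRET substrate, added for 2 hours at room temperature after HCT-116 p53RE-bla cells had been incubated with compounds for 16 hours at 37 C.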

A short description of experiment [18]: qHTS assay for small molecule activators of the nuclear factor-kappa B (NF-kB) signaling pathway (AID 651749; active = well fitted activation curve with a large enough effect in the signal ratio; the % refers to the signal ratio; note: % of control where 0% means no effect). Particulars: NF-kB-bla ME-180 cells, beta-lactamase FRET ratio, 16 h; activation: stronger effect = higher value. In a few lines:
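Readout: beta-lactamase reporter driven by an NF-kB response element, detected fluorescently as loss of FRET. Cells were the ME-180 line, treated 16 hr at 37C with pin-transferred compound.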

For experiment [19], the target named is Tumor necrosis factor (Homo sapiens) (UniProt P01375). The experiment is described as follows: qHTS assay to identify small molecules that stimulate Tumor Necrosis Factor-alpha (TNF-alpha) secretion (AID 651757; active = well fitted curve in the direction sought with a large enough effect in the signal ratio; the % refers to the signal ratio; note: 0% is about no effect). Particulars: Human cells, HTRF 665/615 ratio; series mostly up to 92.2 µM. In outline: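 THP-1 cells (3000/well) exposed to compounds 17 hrs at 37 C. Secreted TNF-alpha detected by HTRF with cryptate- and XL665-labeled anti-TNF-alpha antibodies after 3 hr at room temperature.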

For experiment [20], the target named is Nuclear receptor subfamily 1 group I member 2 (Rattus norvegicus) (UniProt Q9R1A7). Put plainly: qHTS assay for small molecule activators of the rat pregnane X receptor (rPXR) signaling pathway (AID 651751; call rule not given here; note: 0% is about no effect). The conditions noted are these: rPXR reporter cells, luciferase (One-Glo), 24 h.

Structures are written as SMILES. Inconclusive results are not listed. The source made the active and inactive calls. Unless noted, calls come from the whole dose curve; as a rule, active = well fitted curve in the direction sought with a large enough effect; inconclusive = small, poorly fitted or top-dose-only effect, or another doubt; inactive = no such curve, though single readings can be large; an effect the other way counts as inactive or inconclusive.

Sequence of Vitamin D3 receptor (Homo sapiens) (P11473 whole entry, looked up): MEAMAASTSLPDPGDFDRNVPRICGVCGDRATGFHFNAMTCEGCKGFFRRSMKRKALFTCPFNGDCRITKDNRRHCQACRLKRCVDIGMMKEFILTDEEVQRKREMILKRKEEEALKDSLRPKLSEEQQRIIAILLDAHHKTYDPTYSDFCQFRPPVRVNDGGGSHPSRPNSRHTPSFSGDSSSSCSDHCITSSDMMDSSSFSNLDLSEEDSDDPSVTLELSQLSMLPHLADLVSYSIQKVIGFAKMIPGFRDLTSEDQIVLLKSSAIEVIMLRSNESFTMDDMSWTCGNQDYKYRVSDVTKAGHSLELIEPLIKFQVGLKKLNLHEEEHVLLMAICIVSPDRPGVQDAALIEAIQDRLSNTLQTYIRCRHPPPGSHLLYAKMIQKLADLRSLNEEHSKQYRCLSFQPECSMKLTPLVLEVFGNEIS
Sequence of Tumor necrosis factor (Homo sapiens) (P01375 whole entry, looked up): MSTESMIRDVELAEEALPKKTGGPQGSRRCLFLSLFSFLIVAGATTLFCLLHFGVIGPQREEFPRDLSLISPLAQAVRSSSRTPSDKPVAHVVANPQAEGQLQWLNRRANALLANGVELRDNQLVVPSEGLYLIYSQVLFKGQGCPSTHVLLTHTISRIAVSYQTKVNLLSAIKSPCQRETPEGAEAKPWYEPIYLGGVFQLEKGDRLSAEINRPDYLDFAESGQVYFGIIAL
Sequence of Nuclear receptor subfamily 1 group I member 2 (Rattus norvegicus) (Q9R1A7 whole entry, looked up): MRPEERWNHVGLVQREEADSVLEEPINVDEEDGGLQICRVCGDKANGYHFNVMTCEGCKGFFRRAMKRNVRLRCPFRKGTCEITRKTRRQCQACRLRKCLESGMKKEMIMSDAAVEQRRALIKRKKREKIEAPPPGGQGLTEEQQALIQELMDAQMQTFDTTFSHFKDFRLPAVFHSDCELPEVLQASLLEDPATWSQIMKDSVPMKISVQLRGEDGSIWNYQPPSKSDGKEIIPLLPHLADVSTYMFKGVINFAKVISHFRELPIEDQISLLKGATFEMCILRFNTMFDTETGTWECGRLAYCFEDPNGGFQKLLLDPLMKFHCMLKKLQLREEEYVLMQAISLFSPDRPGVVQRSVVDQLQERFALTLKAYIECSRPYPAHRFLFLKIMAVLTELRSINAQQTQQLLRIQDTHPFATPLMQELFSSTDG
Sequence of Retinoic acid receptor RXR-alpha (Homo sapiens) (P19793 whole entry, looked up): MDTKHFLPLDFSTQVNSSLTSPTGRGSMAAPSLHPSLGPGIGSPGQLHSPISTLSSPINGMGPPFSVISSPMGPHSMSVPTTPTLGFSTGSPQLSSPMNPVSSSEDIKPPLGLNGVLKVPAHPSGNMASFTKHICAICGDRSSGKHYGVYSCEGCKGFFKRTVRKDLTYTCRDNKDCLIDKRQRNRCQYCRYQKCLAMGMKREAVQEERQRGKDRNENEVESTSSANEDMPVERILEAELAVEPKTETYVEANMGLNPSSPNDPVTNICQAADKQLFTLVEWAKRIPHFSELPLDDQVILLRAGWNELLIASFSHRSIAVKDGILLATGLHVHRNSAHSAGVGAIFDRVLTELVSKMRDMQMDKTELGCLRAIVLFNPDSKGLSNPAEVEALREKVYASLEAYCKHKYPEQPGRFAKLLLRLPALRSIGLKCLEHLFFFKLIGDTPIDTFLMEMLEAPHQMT
Sequence of Thyroid hormone receptor beta (Homo sapiens) (P10828 whole entry, looked up): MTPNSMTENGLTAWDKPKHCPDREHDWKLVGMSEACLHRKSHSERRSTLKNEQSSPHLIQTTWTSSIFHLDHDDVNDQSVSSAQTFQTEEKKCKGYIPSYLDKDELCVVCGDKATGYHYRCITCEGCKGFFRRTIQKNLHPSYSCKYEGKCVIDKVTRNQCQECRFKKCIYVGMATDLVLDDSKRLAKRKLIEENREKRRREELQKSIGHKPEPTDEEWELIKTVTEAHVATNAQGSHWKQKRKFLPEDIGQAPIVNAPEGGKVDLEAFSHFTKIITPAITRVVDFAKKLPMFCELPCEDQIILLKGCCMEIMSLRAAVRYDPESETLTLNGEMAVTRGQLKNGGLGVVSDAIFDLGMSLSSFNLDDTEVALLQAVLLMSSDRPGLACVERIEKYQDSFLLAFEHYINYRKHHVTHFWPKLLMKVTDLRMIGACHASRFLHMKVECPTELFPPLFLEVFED
Sequence of Peroxisome proliferator-activated receptor gamma (Homo sapiens) (P37231 whole entry, looked up): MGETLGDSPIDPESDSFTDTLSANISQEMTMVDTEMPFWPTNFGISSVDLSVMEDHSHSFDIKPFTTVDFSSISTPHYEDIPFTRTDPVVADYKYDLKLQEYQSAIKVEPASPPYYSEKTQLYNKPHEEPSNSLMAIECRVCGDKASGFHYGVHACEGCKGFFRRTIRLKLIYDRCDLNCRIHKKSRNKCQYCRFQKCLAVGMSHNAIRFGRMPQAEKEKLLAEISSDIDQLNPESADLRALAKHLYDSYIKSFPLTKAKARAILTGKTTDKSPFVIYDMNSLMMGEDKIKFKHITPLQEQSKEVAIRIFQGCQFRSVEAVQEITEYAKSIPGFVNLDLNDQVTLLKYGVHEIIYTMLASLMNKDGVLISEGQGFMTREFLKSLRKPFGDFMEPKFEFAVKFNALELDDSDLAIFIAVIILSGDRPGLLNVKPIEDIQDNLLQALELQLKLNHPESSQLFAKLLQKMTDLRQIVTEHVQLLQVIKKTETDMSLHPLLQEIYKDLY

Consider `C/C=C/c1ccc2c(c1)OCO2`, for which the Potency in experiment [1], in experiment [2] and in [3] was > 92 µM (inactive) throughout. The activity change, negative = cytotoxicity was -2.31% (inactive) in experiment [4], -3.37% (inactive) in experiment [5] and -9.95% [at 91.7 µM] (inactive) in [9]. The Potency result in experiment [6], in experiment [7] and in [8] was “inactive” each time. For the same compound, the result in [10], in [11], in [12], in experiment [14] and in experiment [19] was inactive. Besides, the max response in experiment [13] is -11.2%; in [15] it was -8.06%; in experiment [16], -0.653% (inactive); in [20] it was 0.551% (inactive). Besides, the activation is -2.48% (inactive) in [17] and -1.42% (inactive) in experiment [18].
With `C=CCc1ccc2c(c1)OCO2`, the Potency in experiment [1], in experiment [2] and in experiment [3] was > 92 µM (inactive) throughout. For the same compound, the activity change, negative = cytotoxicity was -3.41% (inactive) in experiment [4], -6.05% (inactive) in experiment [5] and 1.52% [at 91.7 µM] (inactive) in [9]. The Potency entry in experiment [6], in experiment [7] and in experiment [8] was “inactive” each time. Further, the outcome in [10], in [11], in [12], in experiment [14] and in [19] was inactive. In addition, the max response was 1.6% in experiment [13], -5.37% in [15], 33.4% (inactive) in experiment [16] and 3.14% (inactive) in [20]. Moreover, the figures for the activation in experiment [17] and in experiment [18] were -1.35% (inactive) and -0.401% (inactive), respectively.

These data come from PubChem BioAssay (NCATS).
